# TbREL1 inh = TbREL1 inhibition, primary screen | P86926 | inhibition, % at 9.66 µM | TbREL1 RNA ligation, FRET fluorescence | 89,000 compounds, 0.49% hits;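 active means inhibition above the mean inhibition across all screened compounds plus 3 SD, cut at about 11% in these data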;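 further: 0% = plate median of test wells and 100% = NSC42067 control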
# Target sequence (P86926 whole entry, looked up): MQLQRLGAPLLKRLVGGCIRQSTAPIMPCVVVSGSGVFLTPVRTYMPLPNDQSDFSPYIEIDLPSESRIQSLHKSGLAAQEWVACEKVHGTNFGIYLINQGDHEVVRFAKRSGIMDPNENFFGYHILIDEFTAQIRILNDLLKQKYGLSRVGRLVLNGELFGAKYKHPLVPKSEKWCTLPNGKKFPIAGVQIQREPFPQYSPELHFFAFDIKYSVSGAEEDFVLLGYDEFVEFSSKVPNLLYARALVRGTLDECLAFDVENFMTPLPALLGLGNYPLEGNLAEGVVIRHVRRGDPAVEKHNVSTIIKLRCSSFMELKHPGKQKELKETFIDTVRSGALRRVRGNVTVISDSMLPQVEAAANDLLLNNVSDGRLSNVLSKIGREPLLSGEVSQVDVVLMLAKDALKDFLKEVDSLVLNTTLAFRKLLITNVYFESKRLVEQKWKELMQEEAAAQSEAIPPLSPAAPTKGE
# TbREL1 conf = TbREL1 inhibition, confirmation. inhibition, % at 9.66 µM. 390 compounds, 37% hits. TbREL1 RNA ligation, FRET fluorescence. shares compounds with TbREL1 inh;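 active means mean inhibition across replicates above a set limit taken from the earlier primary screen, cut at about 11% in these data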;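 further: 0% = REL1 with substrate and DMSO and 100% = REL1 plus control inhibitor NSC42067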
# Starred values were filed as active, the others as inactive. The entries come from a sample that favours hits as a whole.
SMILES,TbREL1 inh,others
Cc1ccccc1-c1nnc2n1N=C(c1ccc(O)c(O)c1)CS2,2.6,
O=c1c(-c2ccco2)[n+]([O-])c2ccccc2n1OCc1ccccc1,1.0,
COc1ccc(F)cc1-c1cc(C(C)=O)c2n(c1=O)CCC2,4.2,
CCCC(C(=O)NCc1ccco1)N(CC1CCCO1)C(=O)CNS(=O)(=O)c1ccc(F)cc1 (centres undefined),-1.8,
COc1ccc(CCCNC(=O)C2(C)Cc3c(-c4ccc5c(c4)OCO5)ccnc3O2)cc1 (centres undefined),-2.9,
Oc1ccccc1/C=N/Nc1cc(N2CCCC2)nc(N2CCCC2)n1,19.4*,TbREL1 conf=38.0*
O=C(COC(=O)CC1CCCC1)Nc1ccccc1[N+](=O)[O-],2.9,
COC(=O)C1=C(C)N(C)C(=NCc2ccccc2C(F)(F)F)NC1c1ccc(F)cc1 (centres undefined),10.9,
Cc1cc(Cl)c(OCCCn2cncn2)c(Br)c1,-1.2,
CC1C(=O)Nc2ccc(S(=O)(=O)N3CCCCCC3)cc21 (centres undefined),1.4,
Cc1ccc(NC(=O)C2CCCN(c3nnc(-n4cccc4)s3)C2)cc1C (centres undefined),3.0,
O=C1N/C(=N/N=C/c2ccco2)SC1Cc1ccccc1 (centres undefined),11.3*,TbREL1 conf=4.0
COC(=O)CC1CCc2cc(C)cc(C(=O)CC(C)C)c2O1 (centres undefined),-1.4,
O=P(c1ccccc1)(c1ccccc1)c1cnc2ccccn12,8.1,
Clc1ccc(CN=C(Nc2ccccc2)NC2CCCCC2)cc1,12.6*,TbREL1 conf=15.4*
COC(=O)c1sccc1NC(=O)c1cccc(OC)c1,50.5*,TbREL1 conf=1.8
O=C(CC[C@H]1O[C@@H](n2ccc(=O)[nH]c2=O)[C@H](O)[C@@H]1O)NCCCc1ccccc1,0.7,
C[C@@H](NC(=O)Cn1cnc2c(OCc3ccccc3)ncnc21)c1cccc2ccccc12,-4.4,
COC(=O)C[C@@H]1CC[C@H]2[C@@H](COc3ccc(NC(=O)Nc4ccccc4Cl)cc3C(=O)N2C)O1,-2.4,
COC(=O)[C@]12C[C@H](CC(=O)N3CCN(C(=O)C4CC4)CC3)C(=O)N(CCc3ccc(OC)c(OC)c3)C1=C[C@H](COCc1ccccc1)O[C@@H]2C,-1.5,
O=C(c1cncnc1)N1CCC(n2nnc3ncccc32)CC1,0.5,
CN(CC(=O)Nc1ccc(Cl)c(C(F)(F)F)c1)C(=O)c1ccccc1SCC(=O)N1CCCC1,0.3,
C[C@@H]1CN([C@@H](C)CO)C(=O)c2cccc(NC(=O)Nc3cccc4ccccc34)c2O[C@H]1CN(C)S(=O)(=O)c1ccc2c(c1)OCCO2,-6.6,
Cc1ccc(NC(=O)C2CCN(S(=O)(=O)c3ccc4[nH]c(=O)oc4c3)CC2)cc1F,-0.8,
CCOC(=O)C1(C)CCCN(C(=O)c2cc(F)ccc2C)C1 (centres undefined),-1.2,
SMILES,TbREL1 inh,others
CCN1C(=NCC(C)C)N[C@@H](c2cccc(C(F)(F)F)c2)C(C(=O)OC)=C1C,10.6,
Cc1cccc(-n2c(CNC(=O)COc3ccccc3)nnc2SCC(=O)Nc2nccs2)c1,2.9,
Cc1nc2c(C)[n+](CC(=O)c3ccccc3)ccc2n1C,1.9,
O=C(Nc1nc2ncccn2c1-c1ccc(F)cc1)c1ccc(F)cc1,-3.6,
CC1(C)Cc2c(c(-c3ccccc3)[nH]c(=O)c2C#N)CS1,-0.2,
Cc1ccc(CN2CC(N3CCC(c4ccccc4)CC3)CS2(=O)=O)cc1 (centres undefined),2.2,
COC(=O)C1=C(C)N(Cc2ccccc2)C(=NCCCCO)N[C@H]1c1cccc(C(F)(F)F)c1,6.9,
CN(C)S(=O)(=O)c1ccc2nc(COCc3nc4ccc(S(=O)(=O)N(C)C)cc4[nH]3)[nH]c2c1,8.2,
CC(=O)NC1CCCCN(C)C1=O (centres undefined),2.5,
CNC(=O)C1CN(C(=O)c2cccc(S(=O)(=O)N3c4ccccc4CC3C)c2)c2ccccc2O1 (centres undefined),3.9,
COc1cc(/C=N/O)ccc1OCc1ccc(C(=O)O)cc1,0.8,
COc1ccc(-c2cnc(N)n2CC2CCCO2)cc1 (centres undefined),-0.3,
CCOC(=O)C1CCN(C(=O)C(CCSC)NC(=O)COc2ccccc2)CC1 (centres undefined),-5.8,
CCN(c1ccccc1)S(=O)(=O)c1ccc(C(=O)N(CCCN(C)C)c2nc3c(C)cccc3s2)cc1,12.6*,TbREL1 conf=11.2*
O=C1NC[C@@H](CCCCN2CCN(CCC3CCCCC3)C(=O)C2=O)N(CCC2CCCCC2)C1=O,1.8,
C=C(C(=O)Oc1c(C(C)(C)C)cccc1C(C)(C)C)c1ccccc1,-1.5,
CN(C)S(=O)(=O)c1cccc(NC(=O)c2ccc3c(c2)S(=O)(=O)N=C2CCCCCN23)c1,-4.8,
CCc1ccc(NC(=O)c2cc(C(C)C)on2)cc1,5.1,
O=C(c1ccc(-c2ccccc2Cl)o1)N1CCCCCCC1,12.9*,TbREL1 conf=3.9
CN(C)CCOCCOc1ccccc1-c1ccccc1,15.3*,TbREL1 conf=6.1
COc1cccc(CNc2nc(NCc3ccccc3)nc3ccsc23)c1,12.8*,TbREL1 conf=13.5*
COc1ccc(-c2noc(CCC(=O)O)n2)cc1,1.2,
CCOC(OCC)P(=O)(CNC(c1ccccc1)(c1ccccc1)c1ccccc1)OCC (centres undefined),-1.4,
OC(c1ccccc1)(c1nc(/C=C/c2ccccc2)cs1)C(F)(F)F (centres undefined),0.8,
CCC(C)NC(=O)CNS(=O)(=O)c1ccc(C)cc1 (centres undefined),-0.2,
SMILES,TbREL1 inh,others
COc1cc(NC(=O)c2cnc(N)s2)cc(C(=O)Nc2cccc(C(F)(F)F)c2)c1,31.7*,TbREL1 conf=20.8*
CC(C)CNS(=O)(=O)CC1NCc2cc3c(cc21)OCO3 (centres undefined),8.6,
CCCC1CCC2(CCCN2CCOC(=S)Nc2cccc(Cl)c2)CC1 (centres undefined),-0.7,
O=C(CSc1nnc(-c2ccccc2F)n1Cc1ccco1)Nc1ccccc1-c1ccccc1,-1.3,
COCCCNCCOc1ccc(C)cc1[N+](=O)[O-],4.2,
COc1cccc(-c2cccc(-c3nc(C(=O)NCCCN4CCOCC4)cc4c3[C@H](CCO)N(S(=O)C(C)(C)C)C4)c2)c1 (some centres undefined),-2.2,
OC(c1ccc(Cl)c(F)c1)c1ncc(-c2ccccc2F)[nH]1 (centres undefined),1.7,
CCOC(=O)[C@]12CCCC3=C1N(CCC3)C(=O)[C@@H](CC(=O)NCC1CCCCC1)C2,4.2,
COc1ccc(C[C@H]2CN3C(=NC[C@H]3Cc3ccccc3)N2CCNC(=O)CCC2CCCCC2)cc1,11.5*,TbREL1 conf=18.7*
CC(/C=N/NC(=O)CSc1nnc(SCc2ccc(C)cc2)s1)=C\c1ccco1,-1.2,
COc1ccc2[nH]c3c(c2c1)CCN[C@]31C(=O)Nc2ccccc21,6.0,
COC(=O)c1ccc(OCC(O)CN2CCc3cc(OC)c(OC)cc3C2c2ccccc2)cc1 (centres undefined),1.8,
COc1ccc2c3c([nH]c2c1)[C@]1(CCNC=O)Nc2ccccc2C1=NCC3,11.5*,TbREL1 conf=-0.3
Nc1cccc(-c2nc3ccc(N)cc3s2)c1,-1.2,

# Screens as filed in PubChem BioAssay.
